Experimental data taken from paper PMC7862700, “An all-to-all approach to the identification of sequence-specific readers for epigenetic DNA modifications on cytosine”.

Experiments:
Assay in all cases: DAPPL (digital affinity profiling via proximity ligation, sequencing); 10 mM Tris-HCl pH 7.5, 50 mM NaCl, 1 mM DTT, 4% glycerol, room temperature, 30 min; GST-TFs on glutathione beads, 16-mer random dsDNA library, 0.1% formaldehyde crosslink after washing; high values mean tight binding
FEV = target: T1, FEV (Homo sapiens, UniProt Q99581 1-238); details: protein: recombinant; tags: N-terminal GST; dsDNA, one strand shown
T1 sequence: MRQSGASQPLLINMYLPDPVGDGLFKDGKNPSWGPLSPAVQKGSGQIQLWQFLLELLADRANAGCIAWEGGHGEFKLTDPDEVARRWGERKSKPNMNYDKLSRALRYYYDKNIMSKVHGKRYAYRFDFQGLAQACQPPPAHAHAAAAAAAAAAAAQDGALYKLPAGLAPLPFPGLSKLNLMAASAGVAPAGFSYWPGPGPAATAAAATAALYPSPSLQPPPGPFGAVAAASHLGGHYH
Summary of the method: (§1)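 Each value of binding signal is a hexamer's read frequency for a factor divided by the same hexamer's frequency in the tag-only sample. Barcoded, bead-captured GST fusions of human transcription factors made in yeast were pooled with that sample and incubated with 200 nmole of a random double-stranded 16-mer DNA library in Tris/NaCl/DTT/glycerol buffer at room temperature for 30 min. Washing, 0.1% formaldehyde crosslinking, proximity ligation, PCR and Illumina NextSeq500 sequencing followed.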

ETV5 = ETV5 (Homo sapiens, UniProt P41161 1-510); details: protein: recombinant; tags: N-terminal GST; dsDNA, one strand shown
ETV5, sequence (P41161 whole entry): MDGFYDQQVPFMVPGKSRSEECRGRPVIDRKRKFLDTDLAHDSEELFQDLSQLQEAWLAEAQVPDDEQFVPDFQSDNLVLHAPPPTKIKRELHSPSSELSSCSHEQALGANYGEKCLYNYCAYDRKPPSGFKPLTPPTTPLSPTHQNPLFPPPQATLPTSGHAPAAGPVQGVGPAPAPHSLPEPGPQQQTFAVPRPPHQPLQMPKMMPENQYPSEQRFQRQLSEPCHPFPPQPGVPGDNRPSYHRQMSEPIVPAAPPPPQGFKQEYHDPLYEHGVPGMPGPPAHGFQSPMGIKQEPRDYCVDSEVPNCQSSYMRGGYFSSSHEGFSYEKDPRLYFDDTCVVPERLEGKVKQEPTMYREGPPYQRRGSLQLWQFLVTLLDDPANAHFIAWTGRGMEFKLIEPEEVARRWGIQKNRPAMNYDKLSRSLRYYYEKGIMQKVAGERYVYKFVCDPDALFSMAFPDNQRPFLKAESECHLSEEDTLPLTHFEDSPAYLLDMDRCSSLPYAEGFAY
Summary of the method: as §1

HSF1 = HSF1 (Homo sapiens, UniProt Q00613 1-529); details: protein: recombinant; tags: N-terminal GST; chain copies: 3; dsDNA, one strand shown
HSF1, sequence (Q00613 whole entry): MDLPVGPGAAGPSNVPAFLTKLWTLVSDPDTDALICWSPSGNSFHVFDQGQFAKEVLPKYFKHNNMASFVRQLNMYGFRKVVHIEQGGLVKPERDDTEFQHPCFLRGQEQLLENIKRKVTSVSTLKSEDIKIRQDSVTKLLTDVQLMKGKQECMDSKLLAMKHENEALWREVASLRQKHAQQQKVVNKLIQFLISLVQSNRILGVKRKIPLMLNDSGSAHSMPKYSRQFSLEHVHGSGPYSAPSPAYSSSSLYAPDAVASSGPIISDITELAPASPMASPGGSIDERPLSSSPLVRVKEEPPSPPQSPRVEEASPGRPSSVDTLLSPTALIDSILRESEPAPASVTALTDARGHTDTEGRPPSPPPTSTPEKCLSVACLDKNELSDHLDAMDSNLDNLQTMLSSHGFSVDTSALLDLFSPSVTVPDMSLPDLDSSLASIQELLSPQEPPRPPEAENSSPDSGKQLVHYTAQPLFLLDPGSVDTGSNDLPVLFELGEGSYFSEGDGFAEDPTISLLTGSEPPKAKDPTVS
Summary of the method: as §1

SPIC = target: T2, SPIC (Homo sapiens, UniProt Q8N5J4 1-248); details: protein: recombinant; tags: N-terminal GST; dsDNA, one strand shown
T2 sequence: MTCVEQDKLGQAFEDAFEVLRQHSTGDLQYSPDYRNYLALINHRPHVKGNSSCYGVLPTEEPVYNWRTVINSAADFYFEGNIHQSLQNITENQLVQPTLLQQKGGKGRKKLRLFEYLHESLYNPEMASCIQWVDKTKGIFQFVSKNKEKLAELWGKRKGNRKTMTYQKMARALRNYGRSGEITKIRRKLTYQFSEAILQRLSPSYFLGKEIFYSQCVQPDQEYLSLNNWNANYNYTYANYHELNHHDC
Summary of the method: as §1

ELF4 = ELF4 (Homo sapiens, UniProt Q99607 1-663); details: protein: recombinant; tags: N-terminal GST; dsDNA, one strand shown
ELF4, sequence (Q99607 whole entry): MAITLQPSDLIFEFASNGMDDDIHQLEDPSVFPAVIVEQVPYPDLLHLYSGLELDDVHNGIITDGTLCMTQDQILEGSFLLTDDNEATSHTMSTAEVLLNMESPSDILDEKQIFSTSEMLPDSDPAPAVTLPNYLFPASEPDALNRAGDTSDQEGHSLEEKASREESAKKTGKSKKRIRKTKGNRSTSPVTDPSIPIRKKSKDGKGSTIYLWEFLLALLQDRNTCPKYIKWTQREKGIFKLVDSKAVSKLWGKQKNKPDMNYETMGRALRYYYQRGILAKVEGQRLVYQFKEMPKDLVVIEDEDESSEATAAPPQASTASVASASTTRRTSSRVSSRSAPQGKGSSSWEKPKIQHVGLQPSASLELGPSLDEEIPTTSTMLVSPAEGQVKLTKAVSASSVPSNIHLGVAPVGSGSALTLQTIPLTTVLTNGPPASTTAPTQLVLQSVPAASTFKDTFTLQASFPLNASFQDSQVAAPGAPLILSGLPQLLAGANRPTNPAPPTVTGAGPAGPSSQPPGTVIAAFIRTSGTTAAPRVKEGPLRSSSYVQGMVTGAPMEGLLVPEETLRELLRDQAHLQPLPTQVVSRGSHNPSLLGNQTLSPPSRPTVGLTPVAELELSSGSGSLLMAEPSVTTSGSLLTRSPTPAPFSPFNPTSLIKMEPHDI
Summary of the method: as §1

ELK4 = target: T3, ELK4 (Homo sapiens, UniProt P28324-2 1-405); details: protein: recombinant; tags: N-terminal GST; dsDNA, one strand shown
T3 sequence: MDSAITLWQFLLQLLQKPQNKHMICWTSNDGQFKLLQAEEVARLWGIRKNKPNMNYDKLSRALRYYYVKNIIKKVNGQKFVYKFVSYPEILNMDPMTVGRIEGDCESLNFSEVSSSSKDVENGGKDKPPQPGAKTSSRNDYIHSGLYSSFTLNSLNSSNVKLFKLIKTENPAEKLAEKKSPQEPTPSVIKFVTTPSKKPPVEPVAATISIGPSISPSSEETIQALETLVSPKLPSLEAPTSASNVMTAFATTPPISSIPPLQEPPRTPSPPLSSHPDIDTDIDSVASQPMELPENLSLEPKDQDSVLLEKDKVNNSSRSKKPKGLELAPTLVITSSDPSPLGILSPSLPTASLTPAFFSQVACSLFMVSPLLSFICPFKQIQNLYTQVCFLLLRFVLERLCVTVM
Summary of the method: as §1

ETV2 = target: T4, ETV2 (Homo sapiens, UniProt O00321 1-342); details: protein: recombinant; tags: N-terminal GST; dsDNA, one strand shown
T4 sequence: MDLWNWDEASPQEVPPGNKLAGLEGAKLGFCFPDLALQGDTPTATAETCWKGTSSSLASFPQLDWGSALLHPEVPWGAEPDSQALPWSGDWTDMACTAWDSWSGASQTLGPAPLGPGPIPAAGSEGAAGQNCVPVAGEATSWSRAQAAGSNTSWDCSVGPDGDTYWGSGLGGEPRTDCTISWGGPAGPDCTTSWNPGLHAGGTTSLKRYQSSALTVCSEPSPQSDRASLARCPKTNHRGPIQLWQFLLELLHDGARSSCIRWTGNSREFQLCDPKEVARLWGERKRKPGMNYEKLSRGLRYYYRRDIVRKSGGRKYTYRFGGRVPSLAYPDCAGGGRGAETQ
Summary of the method: as §1

ELF3 = target: T5, ELF3 (Homo sapiens, UniProt P78545 1-371); details: protein: recombinant; tags: N-terminal GST; dsDNA, one strand shown
T5 sequence: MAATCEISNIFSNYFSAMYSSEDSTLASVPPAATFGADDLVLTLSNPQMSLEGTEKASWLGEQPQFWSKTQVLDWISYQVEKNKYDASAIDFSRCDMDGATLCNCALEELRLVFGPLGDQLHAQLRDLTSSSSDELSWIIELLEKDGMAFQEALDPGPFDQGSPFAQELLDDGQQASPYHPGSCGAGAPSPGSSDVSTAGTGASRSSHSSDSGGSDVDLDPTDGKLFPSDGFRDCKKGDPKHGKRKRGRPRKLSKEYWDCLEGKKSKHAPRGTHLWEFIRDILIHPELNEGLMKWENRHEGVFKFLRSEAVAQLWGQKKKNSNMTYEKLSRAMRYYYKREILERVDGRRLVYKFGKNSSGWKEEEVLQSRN
Summary of the method: as §1

CRX = CRX (Homo sapiens, UniProt O43186 1-299); details: protein: recombinant; tags: N-terminal GST; dsDNA, one strand shown
CRX, sequence (O43186 whole entry): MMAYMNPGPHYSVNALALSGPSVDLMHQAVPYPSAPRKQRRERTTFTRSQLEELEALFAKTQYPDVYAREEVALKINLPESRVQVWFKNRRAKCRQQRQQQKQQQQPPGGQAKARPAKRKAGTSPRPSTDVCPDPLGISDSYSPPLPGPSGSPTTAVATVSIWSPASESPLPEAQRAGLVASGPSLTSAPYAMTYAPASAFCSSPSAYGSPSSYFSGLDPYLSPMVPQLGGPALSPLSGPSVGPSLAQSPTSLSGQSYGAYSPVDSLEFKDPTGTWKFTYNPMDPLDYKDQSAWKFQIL
Summary of the method: as §1

ETV1 = ETV1 (Homo sapiens, UniProt P50549 1-477); details: protein: recombinant; tags: N-terminal GST; dsDNA, one strand shown
ETV1, sequence (P50549 whole entry): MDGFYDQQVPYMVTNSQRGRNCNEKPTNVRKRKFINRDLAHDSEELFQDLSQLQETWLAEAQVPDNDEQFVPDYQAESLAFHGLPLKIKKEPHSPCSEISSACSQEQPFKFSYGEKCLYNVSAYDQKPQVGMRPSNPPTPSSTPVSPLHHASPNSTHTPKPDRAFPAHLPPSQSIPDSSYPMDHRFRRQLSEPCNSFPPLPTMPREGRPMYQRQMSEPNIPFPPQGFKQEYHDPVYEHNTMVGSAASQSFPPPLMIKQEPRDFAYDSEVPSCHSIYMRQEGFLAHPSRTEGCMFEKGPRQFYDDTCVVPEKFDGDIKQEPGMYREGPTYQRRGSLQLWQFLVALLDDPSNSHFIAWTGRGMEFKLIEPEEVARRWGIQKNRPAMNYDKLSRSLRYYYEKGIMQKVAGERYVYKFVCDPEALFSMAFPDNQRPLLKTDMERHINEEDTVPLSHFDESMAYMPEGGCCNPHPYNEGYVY
Summary of the method: as §1

ERF = target: T6, ERF (Homo sapiens, UniProt P50548 1-548); details: protein: recombinant; tags: N-terminal GST; dsDNA, one strand shown
T6 sequence: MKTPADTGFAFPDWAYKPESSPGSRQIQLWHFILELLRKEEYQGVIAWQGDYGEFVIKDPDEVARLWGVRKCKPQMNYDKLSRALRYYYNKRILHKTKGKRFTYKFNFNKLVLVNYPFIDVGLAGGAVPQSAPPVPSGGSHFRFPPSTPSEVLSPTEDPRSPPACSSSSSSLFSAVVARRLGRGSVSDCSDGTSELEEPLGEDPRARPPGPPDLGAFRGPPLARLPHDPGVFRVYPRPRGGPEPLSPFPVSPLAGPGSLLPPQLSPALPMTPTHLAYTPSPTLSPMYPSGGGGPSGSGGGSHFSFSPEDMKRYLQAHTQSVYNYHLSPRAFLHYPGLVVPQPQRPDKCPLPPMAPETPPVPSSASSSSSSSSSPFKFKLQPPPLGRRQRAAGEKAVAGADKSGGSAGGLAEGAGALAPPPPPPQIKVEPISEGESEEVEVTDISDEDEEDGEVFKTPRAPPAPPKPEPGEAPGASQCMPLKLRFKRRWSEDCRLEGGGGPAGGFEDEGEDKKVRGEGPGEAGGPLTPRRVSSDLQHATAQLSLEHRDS
Summary of the method: as §1

ETV3L = target: T7, ETV3L (Homo sapiens, UniProt Q6ZN32 1-361); details: protein: recombinant; tags: N-terminal GST; dsDNA, one strand shown
T7 sequence: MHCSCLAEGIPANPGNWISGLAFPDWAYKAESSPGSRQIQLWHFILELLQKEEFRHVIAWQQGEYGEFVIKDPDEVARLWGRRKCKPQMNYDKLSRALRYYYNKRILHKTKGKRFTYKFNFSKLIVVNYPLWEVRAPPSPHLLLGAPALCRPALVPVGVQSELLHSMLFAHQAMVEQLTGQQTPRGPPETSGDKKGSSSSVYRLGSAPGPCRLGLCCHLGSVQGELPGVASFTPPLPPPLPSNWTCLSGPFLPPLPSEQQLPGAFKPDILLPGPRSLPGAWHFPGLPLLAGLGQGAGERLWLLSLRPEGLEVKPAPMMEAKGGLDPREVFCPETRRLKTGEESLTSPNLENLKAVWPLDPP
Summary of the method: as §1

ETS2 = target: T8, ETS2 (Homo sapiens, UniProt P15036 1-469); details: protein: recombinant; tags: N-terminal GST; dsDNA, one strand shown
T8 sequence: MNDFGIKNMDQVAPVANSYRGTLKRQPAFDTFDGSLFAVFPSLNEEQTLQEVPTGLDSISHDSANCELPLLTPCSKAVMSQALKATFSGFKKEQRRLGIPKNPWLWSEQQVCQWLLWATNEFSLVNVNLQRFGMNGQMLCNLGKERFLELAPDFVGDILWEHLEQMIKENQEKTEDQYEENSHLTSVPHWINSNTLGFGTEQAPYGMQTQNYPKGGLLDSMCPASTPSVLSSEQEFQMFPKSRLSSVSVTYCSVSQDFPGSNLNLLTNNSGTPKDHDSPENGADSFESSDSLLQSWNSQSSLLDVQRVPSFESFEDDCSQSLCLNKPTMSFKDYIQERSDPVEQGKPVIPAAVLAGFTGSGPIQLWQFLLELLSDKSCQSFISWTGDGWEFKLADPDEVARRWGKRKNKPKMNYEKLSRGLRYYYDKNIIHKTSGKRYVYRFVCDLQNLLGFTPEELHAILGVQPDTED
Summary of the method: as §1

SPDEF = target: T9, SPDEF (Homo sapiens, UniProt O95238 1-335); details: protein: recombinant; tags: N-terminal GST; dsDNA, one strand shown
T9 sequence: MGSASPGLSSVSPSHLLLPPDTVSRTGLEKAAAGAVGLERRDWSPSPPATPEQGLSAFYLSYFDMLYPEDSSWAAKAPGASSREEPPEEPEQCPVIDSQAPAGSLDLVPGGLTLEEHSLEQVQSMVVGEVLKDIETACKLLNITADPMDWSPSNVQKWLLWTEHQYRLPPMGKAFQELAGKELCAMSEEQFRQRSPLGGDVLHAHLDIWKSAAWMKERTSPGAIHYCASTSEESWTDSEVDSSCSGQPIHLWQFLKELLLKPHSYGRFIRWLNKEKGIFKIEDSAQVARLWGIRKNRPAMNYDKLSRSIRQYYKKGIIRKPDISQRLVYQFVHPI
Summary of the method: as §1

ETV7 = target: T10, ETV7 (Homo sapiens, UniProt Q9Y603 1-341); details: protein: recombinant; tags: N-terminal GST; dsDNA, one strand shown
T10 sequence: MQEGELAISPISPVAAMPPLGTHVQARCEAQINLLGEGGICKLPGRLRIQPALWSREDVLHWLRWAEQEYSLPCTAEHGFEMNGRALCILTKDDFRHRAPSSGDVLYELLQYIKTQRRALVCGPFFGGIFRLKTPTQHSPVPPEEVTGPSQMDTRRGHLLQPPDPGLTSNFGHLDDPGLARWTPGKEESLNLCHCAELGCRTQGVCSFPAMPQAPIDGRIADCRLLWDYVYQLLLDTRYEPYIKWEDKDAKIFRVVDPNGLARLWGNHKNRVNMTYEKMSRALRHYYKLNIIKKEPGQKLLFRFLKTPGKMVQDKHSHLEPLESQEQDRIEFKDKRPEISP
Summary of the method: as §1

ELF5 = target: T11, ELF5 (Homo sapiens, UniProt Q9UKW6-2 1-255); details: protein: recombinant; tags: N-terminal GST; dsDNA, one strand shown
T11 sequence: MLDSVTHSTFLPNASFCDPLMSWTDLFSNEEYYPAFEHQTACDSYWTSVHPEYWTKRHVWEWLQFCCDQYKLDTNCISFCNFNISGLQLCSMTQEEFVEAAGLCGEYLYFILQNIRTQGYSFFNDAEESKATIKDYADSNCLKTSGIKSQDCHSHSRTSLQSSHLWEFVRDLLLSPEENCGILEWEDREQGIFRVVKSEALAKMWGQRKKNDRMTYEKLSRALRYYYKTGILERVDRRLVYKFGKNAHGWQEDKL
Summary of the method: as §1

ETV3 = target: T12, ETV3 (Homo sapiens, UniProt P41162-2 1-143); details: protein: recombinant; tags: N-terminal GST; dsDNA, one strand shown
T12 sequence: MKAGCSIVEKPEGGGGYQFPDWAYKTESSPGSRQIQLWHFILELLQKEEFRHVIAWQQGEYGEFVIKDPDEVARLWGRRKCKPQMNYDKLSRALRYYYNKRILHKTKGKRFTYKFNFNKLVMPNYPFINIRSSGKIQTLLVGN
Summary of the method: as §1

ETV6 = ETV6 (Homo sapiens, UniProt P41212 1-452); details: protein: recombinant; tags: N-terminal GST; dsDNA, one strand shown
ETV6, sequence (P41212 whole entry): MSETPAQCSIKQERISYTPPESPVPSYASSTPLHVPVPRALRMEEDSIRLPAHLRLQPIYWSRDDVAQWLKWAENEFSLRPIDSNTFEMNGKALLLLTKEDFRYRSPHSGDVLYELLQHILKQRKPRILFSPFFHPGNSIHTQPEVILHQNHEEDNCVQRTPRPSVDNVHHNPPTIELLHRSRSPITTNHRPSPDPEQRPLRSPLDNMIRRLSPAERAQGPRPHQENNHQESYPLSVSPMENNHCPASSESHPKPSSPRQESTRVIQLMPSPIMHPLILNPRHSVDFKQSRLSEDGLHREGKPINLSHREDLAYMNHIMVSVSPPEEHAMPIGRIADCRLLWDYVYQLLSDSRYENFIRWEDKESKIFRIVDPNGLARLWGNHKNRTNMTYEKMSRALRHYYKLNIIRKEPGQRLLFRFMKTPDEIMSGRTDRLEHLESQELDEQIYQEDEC
Summary of the method: as §1

TCGCCC
binding signal (FEV): 1.3 fold enrichment (6-mer frequency, TF over GST control) | binding signal (ETV5): 1.24 fold enrichment (6-mer frequency, TF over GST control) | binding signal (HSF1): 1.09 fold enrichment (6-mer frequency, TF over GST control) | binding signal (SPIC): 1.49 fold enrichment (6-mer frequency, TF over GST control) | binding signal (ELF4): 1.23 fold enrichment (6-mer frequency, TF over GST control) | binding signal (ELK4): 1.19 fold enrichment (6-mer frequency, TF over GST control) | binding signal (ETV2): 1.19 fold enrichment (6-mer frequency, TF over GST control) | binding signal (ELF3): 1.22 fold enrichment (6-mer frequency, TF over GST control) | binding signal (CRX): 1.07 fold enrichment (6-mer frequency, TF over GST control) | binding signal (ETV1): 1.26 fold enrichment (6-mer frequency, TF over GST control) | binding signal (ERF): 1.32 fold enrichment (6-mer frequency, TF over GST control) | binding signal (ETV3L): 1.34 fold enrichment (6-mer frequency, TF over GST control) | binding signal (ETS2): 1.23 fold enrichment (6-mer frequency, TF over GST control) | binding signal (SPDEF): 1.25 fold enrichment (6-mer frequency, TF over GST control) | binding signal (ETV7): 1.27 fold enrichment (6-mer frequency, TF over GST control) | binding signal (ELF5): 1.14 fold enrichment (6-mer frequency, TF over GST control) | binding signal (ETV3): 1.21 fold enrichment (6-mer frequency, TF over GST control) | binding signal (ETV6): 1.23 fold enrichment (6-mer frequency, TF over GST control)
